Records with an inconclusive call do not appear. Active and inactive are the calls of the source. Calls come from the whole dose curve; as a rule, active = well fitted curve in the direction sought with a large enough effect; inconclusive = small, poorly fitted or top-dose-only effect, or another doubt; inactive = no such curve, though single readings can be large; an effect the other way counts as inactive or inconclusive. Where a SMILES comes first, the peptide text is derived from it. [ ]: non-standard residue; d: D form. ξ: configuration not given here. ξPhe(βξ-Me) = CC(c1ccccc1)C(N)C(=O)O; GABA = NCCCC(=O)O
Tests used:
HEK293 = assay: Cytotoxic Profiling of Annotated Libraries Using Quantitative High-Throughput Screening (AID 1296008); conditions: Five cell lines viability, CellTiter-Glo ATP luminescence, 48-72 h; max response: stronger effect = lower value; note: nearly all actives have a fitted effect of over 60% in size
Outline: (§1)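 Compounds were pin-transferred onto cells and incubated 48 or 72 hr at 37 degree Celsius, 95% humidity. CellTiter-Glo was added, plates sat 10 min at room temperature, then ATP-coupled luminescence was imaged as the viability read-out.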

HaCat = assay: as above; conditions: Five cell lines viability, CellTiter-Glo ATP luminescence, 48-72 h; max response: stronger effect = lower value
Outline: as §1

KB-3-1 = assay: as above; conditions: Five cell lines viability, CellTiter-Glo ATP luminescence, 48-72 h; max response: stronger effect = lower value
Outline: as §1

NIH3T3 = assay: as above; conditions: Five cell lines viability, CellTiter-Glo ATP luminescence, 48-72 h; max response: stronger effect = lower value
Outline: as §1

C33A = assay: Primary qHTS to identify gynecologic anti-cancer compounds using libraries of approved drugs and bioactive compounds (AID 1345084); conditions: Gynecologic cancer cell panel viability, ATPlite luminescence, 48 h; series mostly up to 57.5 µM; note: nearly all actives have a fitted effect of over 55% in size
Outline: (§2)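 Cells, 1,000 per well, were allowed to settle for 16 h at 37 C before compound addition. Five concentrations were tested for 48 h, and viability was read by ATPlite luminescence after 15 min at room temperature.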

CAOV3 = assay: as above; conditions: Gynecologic cancer cell panel viability, ATPlite luminescence, 48 h; series mostly up to 57.5 µM
Outline: as §2

CASKI = assay: as above; conditions: Gynecologic cancer cell panel viability, ATPlite luminescence, 48 h; series mostly up to 57.5 µM
Outline: as §2

Es-2 = assay: as above; conditions: Gynecologic cancer cell panel viability, ATPlite luminescence, 48 h; series mostly up to 57.5 µM
Outline: as §2

HeLa = assay: as above; conditions: Gynecologic cancer cell panel viability, ATPlite luminescence, 48 h; series mostly up to 57.5 µM
Outline: as §2

Hek293T = assay: as above; conditions: Gynecologic cancer cell panel viability, ATPlite luminescence, 48 h, control line for the selectivity index; series mostly up to 57.5 µM
Outline: as §2

JEG-3 = assay: as above; conditions: Gynecologic cancer cell panel viability, ATPlite luminescence, 48 h; series mostly up to 57.5 µM
Outline: as §2
% is set by controls: 0 for no effect and ±100 for the full control effect; potency is the fitted concentration of half-maximal effect.

COc1cc(/C=C/C(=O)OC[C@H]2O[C@@](CO)(O[C@H]3O[C@H](CO)[C@@H](O)[C@H](O)[C@H]3O)[C@@H](OC(=O)/C=C/c3ccc(O)c(OC)c3)[C@@H]2O)ccc1O
inactive: max response (HEK293) 4.27% | max response (HaCat) -7.21% | max response (KB-3-1) -7.62% | max response (NIH3T3) 0.754% | Potency (C33A) | Potency (CAOV3) | Potency (CASKI) | Potency (Es-2) | Potency (HeLa) | Potency (Hek293T) | Potency (JEG-3)

C=C(C(=O)O)C1CCC2(C)CCC(O)C(=C)C2C1 (centres undefined)
inactive: max response (HEK293) -0.847% | max response (HaCat) -10.5% | outcome (KB-3-1) | max response (NIH3T3) -5.34% | Potency (C33A) | Potency (CAOV3) | Potency (CASKI) | Potency (Es-2) | Potency (HeLa) | Potency (Hek293T) | Potency (JEG-3)

CC(C)c1nnc(-c2ccc(-c3ccccc3)nc2)n1-c1cccc2nonc12
inactive: max response (HEK293) 3.01% | max response (HaCat) 4.99% | max response (KB-3-1) 2.23% | max response (NIH3T3) 4.73% | Potency (C33A) | Potency (CAOV3) | Potency (CASKI) | Potency (Es-2) | Potency (HeLa) | Potency (Hek293T) | Potency (JEG-3)

O=C1NC2CCc3nc4ccccc4c(=O)n3C2=Nc2ccccc21 (centres undefined)
inactive: max response (HEK293) -3.35% | max response (HaCat) 3.54% | outcome (KB-3-1) | max response (NIH3T3) 4.44% | Potency (C33A) | Potency (CAOV3) | Potency (CASKI) | Potency (Es-2) | Potency (HeLa) | Potency (Hek293T) | Potency (JEG-3)

C=C[C@@H]1[C@H](O[C@@H]2O[C@H](CO)[C@@H](O)[C@H](O)[C@H]2O)OC=C(C(=O)O)[C@H]1CCOC(=O)/C=C/c1ccc(O)c(O)c1
inactive: max response (HEK293) 4.3% | max response (HaCat) -20.8% | outcome (KB-3-1) | max response (NIH3T3) 0.24% | Potency (C33A) | Potency (CAOV3) | Potency (CASKI) | Potency (Es-2) | Potency (HeLa) | Potency (Hek293T) | Potency (JEG-3)

CC1NC(=O)CCCNC(=O)C(Cc2c[nH]c3ccccc23)NC(=O)C(C)NC(=O)C(C(C)C)NC(=O)C(C(C)c2ccccc2)NC(=O)C(C(C)C)NC1=O (stereo not drawn) (cyclo([GABA]AV[ξPhe(βξ-Me)]VAW); configuration not given here)
inactive: max response (HEK293) -4.9% | max response (HaCat) -0.27% | max response (KB-3-1) -4.62% | max response (NIH3T3) -4.21% | Potency (C33A) | Potency (CAOV3) | Potency (CASKI) | Potency (Es-2) | Potency (HeLa) | Potency (Hek293T) | Potency (JEG-3)

CCC(CC)C(=O)Nc1sc2c(c1C#N)CCC(C(C)(C)CC)C2 (centres undefined)
inactive: max response (HaCat) 1.75% | max response (KB-3-1) -9.22% | max response (NIH3T3) 3.55% | Potency (C33A) | Potency (CAOV3) | Potency (CASKI) | Potency (Es-2) | Potency (HeLa) | Potency (JEG-3)
active: Potency (HEK293) 23.1 µM

C=CC1(C)C=C2C(=O)OC(=O)C3=C(CCCC3(C)C)C2(O)CC1 (centres undefined)
inactive: max response (HEK293) -14.3% | max response (HaCat) 1.65% | max response (KB-3-1) 7.97% | max response (NIH3T3) 0.193% | Potency (C33A) | Potency (CAOV3) | Potency (CASKI) | Potency (Es-2) | Potency (HeLa) | Potency (Hek293T) | Potency (JEG-3)

COc1ccc2c(OC)c3ccoc3nc2c1OC
inactive: max response (HEK293) -25.3% | max response (HaCat) -7.51% | max response (KB-3-1) 4.27% | max response (NIH3T3) -9.34% | Potency (C33A) | Potency (CAOV3) | Potency (CASKI) | Potency (Es-2) | Potency (Hek293T) | Potency (JEG-3)

COc1cc(O)cc(C)c1C(=O)O[C@H]1[C@@H](OC(C)=O)[C@H](n2ccc(=O)[nH]c2=O)O[C@@H]1CO
inactive: max response (HEK293) 4.85% | max response (HaCat) -17.4% | max response (KB-3-1) 7.29% | max response (NIH3T3) 0.716% | Potency (C33A) | Potency (CAOV3) | Potency (CASKI) | Potency (Es-2) | Potency (HeLa) | Potency (JEG-3)

C(#Cc1nc2ncccc2nc1OCCN1CCCC1)c1ccccc1
active: Potency (HEK293) 1.84 µM | Potency (HaCat) 5.8 µM | Potency (KB-3-1) 8.2 µM | Potency (NIH3T3) 5.17 µM | Potency (C33A) 7.08 µM | Potency (CAOV3) 7.08 µM | Potency (CASKI) 17.8 µM | Potency (Es-2) 3.55 µM | Potency (Hek293T) 10 µM

CC1=C(CO)C(=O)O[C@@H]([C@@H](C)[C@H]2CC[C@H]3[C@@H]4C[C@H]5O[C@]56[C@@H](O)C=CC(=O)[C@]6(C)[C@H]4CC[C@]23C)C1
active: Potency (HEK293) 1.12 µM | Potency (HaCat) 3.17 µM | Potency (KB-3-1) 2.82 µM | Potency (NIH3T3) 5.63 µM | Potency (C33A) 4.47 µM | Potency (CAOV3) 8.91 µM | Potency (Es-2) 11.2 µM | Potency (Hek293T) 11.2 µM

CC[C@@H](N)CNc1ccnc(-c2cc(-c3cnn(C)c3)ccc2O)n1
active: Potency (HEK293) 5.17 µM | Potency (HaCat) 5.8 µM | Potency (KB-3-1) 4.61 µM | Potency (NIH3T3) 14.6 µM | Potency (C33A) 8.91 µM | Potency (CASKI) 3.98 µM | Potency (Es-2) 20 µM | Potency (Hek293T) 11.2 µM | Potency (JEG-3) 12.6 µM
inactive: Potency (CAOV3)

— PubChem BioAssay (NCATS)
